Experimental data taken from PubChem BioAssay (Tox21).
Inconclusive results are not listed. Values without a mark were called inactive. Activity calls are given as the source filed them. Unless noted, calls come from the whole dose curve.

Tested on: not listed separately
Test: qHTS assay to identify small molecule antagonists of the estrogen receptor alpha (ER-alpha) signaling pathway - cell viability counter screen (AID 743074);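 note: HEK293 cells carrying ER-alpha-UAS-bla reporter stimulated with 17beta-estradiol; nearly all actives have a fitted effect of over 45% in size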
Settings: ERalpha-bla HEK293 viability, CellTiter-Glo luminescence, 18 h; series mostly up to 69.4 µM; activity, negative = cytotoxicity: at the top concentration
% is set by controls: 0 for no effect and ±100 for the full control effect.

Row | SMILES | activity, negative = cytotoxicity | Potency
1 | C[C@@H]1CN(c2c(F)c(N)c3c(=O)c(C(=O)O)cn(C4CC4)c3c2F)C[C@H](C)N1 | 19.5% | –
2 | CC1(C)C(=O)N(Cl)C(=O)N1Br | 25.1% | –
3 | CCCCCCC | 13.2% [at 79.1 µM] | –
4 | CCC/C=C/CO | -10.3% | –
5 | CCOC(=O)c1ccccc1O | – | inactive
6 | Cc1ccc([N+](=O)[O-])cc1Cl | 15.6% [at 79.1 µM] | –
7 | OCCN1CCN(CCO)CC1 | 8.78% [at 79.1 µM] | –
8 | COc1ccccc1OCC(O)COC(N)=O (stereo unspecified) | 5.55% [at 32.6 µM] | –
9 | C=O | – | inactive
10 | CC/C=C\CCOC(=O)CCCCC | 11.2% | –
11 | CCOc1ccc(NC(N)=O)cc1 | 8.27% | –
12 | Clc1cccc(-c2cc(Cl)cc(Cl)c2)c1 | 6.37% | –
13 | CC1=CC(=O)CC(C)(C)C1=O | -3.53% [at 79.1 µM] | –
14 | CN(CC1(C)CCCO1)S(=O)(=O)c1ccc(Cl)c(S(N)(=O)=O)c1 (stereo unspecified) | 28.7% | –
15 | C=CCCCCCCCCO | 8.51% | –
16 | CC1=NN(c2cc(Cl)c(S(=O)(=O)O)cc2Cl)C(=O)C1N=Nc1ccc(S(=O)(=O)O)cc1 (stereo unspecified) | -8.91% | –
17 | O=C(O)C(=O)Cc1c[nH]c2ccccc12 | 18.6% | –

Row | SMILES | activity, negative = cytotoxicity | Potency
18 | CS(=O)(=O)c1ccc([C@@H](O)[C@@H](CF)NC(=O)C(Cl)Cl)cc1 | 12.7% [at 32.6 µM] | –
19 | COc1ccc2nc(NC(=O)Nc3ccccc3)sc2c1 | -11.5% | –
20 | O=c1oc2c(O)c(O)cc3c(=O)oc4c(O)c(O)cc1c4c23 | -9.18% | –
21 | CCC(=O)Nc1ccc(O)cc1 | 19.8% | –
22 | Cc1nnc(SCC2=C(C(=O)O)N3C(=O)[C@@H](NC(=O)Cn4cnnn4)[C@H]3SC2)s1 | 18.4% | –
23 | Cc1ccc([N+](=O)[O-])c(N)c1 | 15% | –
24 | CCCOCCC | 23.9% | –
25 | C=CC1CO1 (stereo unspecified) | -8.57% [at 79.1 µM] | –
26 | Cc1ccc(C(C)C)cc1O | 10.3% | –
27 | COc1cc(Cl)ccc1Cl | -13.1% [at 79.1 µM] | –
28 | CCNCCO | 4.56% | –
29 | CC(C)OC(C)C | -5.26% [at 79.1 µM] | –
30 | ClC(Cl)Cl | – | inactive
31 | CCCN(CCC)C(=O)C(CCC(=O)O)NC(=O)c1ccccc1 (stereo unspecified) | -11.2% | –
32 | CC1(C)O[C@@H]2C[C@H]3[C@@H]4CCC5=CC(=O)CC[C@]5(C)[C@@]4(F)[C@@H](O)C[C@]3(C)[C@]2(C(=O)CCl)O1 | 8.25% [at 32.6 µM] | –
33 | O=C(O[C@@H](C(=O)O)[C@@H](OC(=O)c1ccccc1)C(=O)O)c1ccccc1 | -17% [at 79.1 µM] | –

Biological target: Estrogen receptor (Homo sapiens) (UniProt P03372)
Test: qHTS assay to identify small molecule agonists of the estrogen receptor alpha (ER-alpha) signaling pathway (AID 743075);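 note: HEK293 GripTite cells with ER-alpha and UAS-driven beta-lactamase reporter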
Settings: HEK293 ER-alpha-UAS-bla, beta-lactamase FRET ratio, 18 h; series mostly up to 70.1 µM; activation: at the top concentration

Chain of Estrogen receptor (Homo sapiens) (P03372 whole entry, looked up): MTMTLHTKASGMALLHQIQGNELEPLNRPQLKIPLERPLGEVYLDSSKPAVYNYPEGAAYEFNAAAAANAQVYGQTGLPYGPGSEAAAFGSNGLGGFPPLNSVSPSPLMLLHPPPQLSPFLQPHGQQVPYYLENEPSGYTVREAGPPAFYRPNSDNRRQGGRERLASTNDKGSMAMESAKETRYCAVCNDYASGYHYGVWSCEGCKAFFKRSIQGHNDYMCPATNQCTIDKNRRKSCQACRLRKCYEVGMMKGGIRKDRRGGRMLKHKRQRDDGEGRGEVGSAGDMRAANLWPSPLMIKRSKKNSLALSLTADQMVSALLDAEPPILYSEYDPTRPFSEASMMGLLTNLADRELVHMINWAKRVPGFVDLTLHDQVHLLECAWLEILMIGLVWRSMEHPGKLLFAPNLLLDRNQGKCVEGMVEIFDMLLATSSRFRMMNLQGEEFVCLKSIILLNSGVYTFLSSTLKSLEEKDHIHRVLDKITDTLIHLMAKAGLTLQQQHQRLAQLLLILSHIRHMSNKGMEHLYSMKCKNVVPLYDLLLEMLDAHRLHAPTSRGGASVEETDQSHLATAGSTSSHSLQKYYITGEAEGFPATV

Row | SMILES | activation
34 | C[C@@H]1CN(c2c(F)c(N)c3c(=O)c(C(=O)O)cn(C4CC4)c3c2F)C[C@H](C)N1 | 2%
35 | CCCCCCC | 1.12% [at 79.1 µM]
36 | CCC/C=C/CO | 2.29%
37 | COc1ccccc1OCC(O)COC(N)=O (stereo unspecified) | -1.1% [at 32.9 µM]
38 | CC/C=C\CCOC(=O)CCCCC | 1.61%
39 | CCOc1ccc(NC(N)=O)cc1 | 0.754%
40 | CC1=CC(=O)CC(C)(C)C1=O | -0.224% [at 79.1 µM]
41 | C=CCCCCCCCCO | 3.35%
42 | O=C(O)C(=O)Cc1c[nH]c2ccccc12 | 3.07%
43 | CS(=O)(=O)c1ccc([C@@H](O)[C@@H](CF)NC(=O)C(Cl)Cl)cc1 | -1.36% [at 32.9 µM]
44 | O=c1oc2c(O)c(O)cc3c(=O)oc4c(O)c(O)cc1c4c23 | -1.4%
45 | CCC(=O)Nc1ccc(O)cc1 | -1.25%
46 | Cc1nnc(SCC2=C(C(=O)O)N3C(=O)[C@@H](NC(=O)Cn4cnnn4)[C@H]3SC2)s1 | 0.485%
47 | CCCOCCC | -2.11%
48 | O=C1CCCCCCCCCCC(=O)OCCO1 | 6.84%
49 | FC(F)(F)c1ccccc1 | 3.3%
50 | CC(C)OC(C)C | -3.6% [at 79.1 µM]
51 | O=C(O[C@@H](C(=O)O)[C@@H](OC(=O)c1ccccc1)C(=O)O)c1ccccc1 | 1.01% [at 79.1 µM]

Biological target: Estrogen receptor (Homo sapiens) (UniProt P03372)
Test: qHTS assay to identify small molecule agonists of the estrogen receptor alpha (ER-alpha) signaling pathway using the BG1 cell line (AID 743079; active = well fitted activation curve with a large enough effect in the repeat runs; note: nearly all actives have a fitted effect of over 20% in size)
Settings: BG1Luc4E2 cells, ERE-luciferase agonist, 22 h; series mostly up to 70.3 µM; activation: at the top concentration

Row | SMILES | activation
52 | C[C@@H]1CN(c2c(F)c(N)c3c(=O)c(C(=O)O)cn(C4CC4)c3c2F)C[C@H](C)N1 | 18%
53 | CCCCCCC | 36.9% [at 95 µM]
54 | CCC/C=C/CO | 25.2%
55 | COc1ccccc1OCC(O)COC(N)=O (stereo unspecified) | -2.7% [at 32.5 µM]
56 | CC/C=C\CCOC(=O)CCCCC | 0.361%
57 | Clc1cccc(-c2cc(Cl)cc(Cl)c2)c1 | 12.7%
58 | CC1=CC(=O)CC(C)(C)C1=O | -7.06% [at 95 µM]
59 | C=CCCCCCCCCO | -6.26%
60 | O=C(O)C(=O)Cc1c[nH]c2ccccc12 | 9.9%
61 | CS(=O)(=O)c1ccc([C@@H](O)[C@@H](CF)NC(=O)C(Cl)Cl)cc1 | -0.447% [at 32.5 µM]
62 | O=c1oc2c(O)c(O)cc3c(=O)oc4c(O)c(O)cc1c4c23 | 1.54%
63 | CCC(=O)Nc1ccc(O)cc1 | -0.469%
64 | Cc1nnc(SCC2=C(C(=O)O)N3C(=O)[C@@H](NC(=O)Cn4cnnn4)[C@H]3SC2)s1 | 0.177%
65 | CCCOCCC | 2.89%
66 | O=C1CCCCCCCCCCC(=O)OCCO1 | 4.38%
67 | FC(F)(F)c1ccccc1 | 0.0096%
68 | CC(C)OC(C)C | 0.714% [at 95 µM]
69 | CC1(C)O[C@@H]2C[C@H]3[C@@H]4CCC5=CC(=O)CC[C@]5(C)[C@@]4(F)[C@@H](O)C[C@]3(C)[C@]2(C(=O)CCl)O1 | 4.37% [at 32.5 µM]
70 | O=C(O[C@@H](C(=O)O)[C@@H](OC(=O)c1ccccc1)C(=O)O)c1ccccc1 | 12.7% [at 95 µM]

Tested on: not listed separately
Test: qHTS assay to identify small molecule antagonists of the estrogen receptor alpha (ER-alpha) signaling pathway using the BG1 cell line (AID 743080);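 note: BG1 cells stimulated with 17beta-estradiol alongside compound; nearly all actives have a fitted effect of over 25% in size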
Settings: BG1Luc4E2 ERE-luciferase antagonist mode, luminescence; series mostly up to 70.3 µM; activity change, negative = inhibition: at the top concentration
Procedure, shortened: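 Readout is ONE-Glo luminescence, taken 30 min at room temperature after reagent addition, preceded by a CellTiter-Fluor viability read; BG1-Luc-4E2 cells had received compound and 17beta-estradiol for 21.5 h at 37 C.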

Row | SMILES | activity change, negative = inhibition
71 | C[C@@H]1CN(c2c(F)c(N)c3c(=O)c(C(=O)O)cn(C4CC4)c3c2F)C[C@H](C)N1 | -12%
72 | CCCCCCC | 5.01% [at 95 µM]
73 | CCC/C=C/CO | -8.51%
74 | COc1ccccc1OCC(O)COC(N)=O (stereo unspecified) | 0% [at 32.5 µM]
75 | CC/C=C\CCOC(=O)CCCCC | -1.62%
76 | CCOc1ccc(NC(N)=O)cc1 | 8.69%
77 | Clc1cccc(-c2cc(Cl)cc(Cl)c2)c1 | 0.998%
78 | CC1=CC(=O)CC(C)(C)C1=O | -10.5% [at 95 µM]
79 | C=CCCCCCCCCO | -9.28%
80 | O=c1oc2c(O)c(O)cc3c(=O)oc4c(O)c(O)cc1c4c23 | -21.3%
81 | CCC(=O)Nc1ccc(O)cc1 | -1.41%
82 | Cc1nnc(SCC2=C(C(=O)O)N3C(=O)[C@@H](NC(=O)Cn4cnnn4)[C@H]3SC2)s1 | 11.3%
83 | CCCOCCC | 3.49%
84 | FC(F)(F)c1ccccc1 | 2.28%
85 | CC(C)OC(C)C | -17.7% [at 95 µM]
86 | O=C(O[C@@H](C(=O)O)[C@@H](OC(=O)c1ccccc1)C(=O)O)c1ccccc1 | 2.23% [at 95 µM]
